Data reported in PubChem BioAssay (NCI).
Compounds without any hit were thinned out: in the full panel of roughly 83,000, 20% have a hit.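 Each cell line was grown in a 96-well plate and treated with one concentration of compound for 48 hours. Values below 10 were considered active.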 The source made the active and inactive calls.

How the values were obtained:
Assay in all cases: NCI-60 one-dose screen, 48 h (100 = growth as untreated, 0 = no growth, -100 = all killed)
Conditions in all cases: 10 µM unless noted
[1] = tested on: HCT-15 colon
[2] = tested on: HT29 colon
[3] = tested on: SNB-75 CNS
[4] = tested on: SNB-19 CNS
[5] = tested on: U251 CNS
[6] = tested on: PC-3 prostate
[7] = tested on: SK-MEL-5 melanoma
[8] = tested on: UACC-62 melanoma
[9] = tested on: LOX IMVI melanoma
[10] = tested on: SK-MEL-28 melanoma
[11] = tested on: SK-MEL-2 melanoma
[12] = tested on: EKVX NSCLC
[13] = tested on: SN12C renal
[14] = tested on: UO-31 renal
[15] = tested on: TK-10 renal
[16] = tested on: ACHN renal
[17] = tested on: CAKI-1 renal
[18] = tested on: A498 renal
[19] = tested on: CCRF-CEM leukemia
[20] = tested on: MOLT-4 leukemia

Measured: growth

O=S(=O)(Nc1ccccc1)c1ccc(C2CC3(Cl)C(Cl)=C(Cl)C2(Cl)C3(Cl)Cl)cc1 (stereo not given)
inactive: [1] 50.6% | [2] 35.2% | [3] 69.6% | [4] 77.6% | [5] 39.8% | [6] 13.5% | [7] 60.7% | [8] 43.6% | [9] 39% | [10] 68.3% | [11] 74.1% | [12] 36.3% | [14] 26.7% | [15] 66.2% | [16] 40% | [18] 62.4% | [19] 47.6% | [20] 30%
active: [13] -18.5% | [17] -19.8%

CCN1CC(=O)N(/N=C2\C(=O)Nc3ccccc32)C1=S
inactive: [1] 95.1% | [2] 102% | [3] 80.3% | [4] 91.9% | [5] 99.2% | [6] 92% | [7] 79.4% | [8] 76.4% | [9] 86.5% | [10] 111% | [11] 92.7% | [12] 80.8% | [13] 86.1% | [14] 60.5% | [15] 105% | [16] 76.9% | [17] 59% | [18] 82.4% | [19] 102% | [20] 98%

Oc1c(Cl)cc(Cl)c2ccc(Cn3cc(-c4ccc(C(F)(F)F)cc4)nn3)nc12
inactive: [1] 31.3% | [2] 74.2% | [3] 74.1% | [4] 93.3% | [5] 99.8% | [6] 74.6% | [7] 98.8% | [8] 73.9% | [10] 51.2% | [11] 95.4% | [12] 81% | [13] 76.9% | [14] 68.5% | [15] 97.3% | [16] 36.7% | [17] 21% | [18] 83.7%
active: [9] 9.23% | [19] 6.1% | [20] -8.16%

COc1ccc(C(=S)N2CCN(c3ccccc3Cl)CC2)cc1OC
inactive: [1] 95.2% | [2] 102% | [3] 85.6% | [4] 85.3% | [5] 102% | [6] 90.3% | [7] 96.4% | [8] 89.2% | [9] 92.7% | [10] 103% | [11] 101% | [12] 97.4% | [13] 100% | [14] 104% | [15] 108% | [16] 97.2% | [17] 91.8% | [18] 94.6% | [19] 123% | [20] 76.4%

COc1ccccc1NC(=O)Cn1cc(CN2CCN(c3ccnc4cc(Cl)ccc34)CC2)nn1
inactive: [1] 91.8% | [2] 105% | [3] 75.2% | [4] 93.2% | [5] 97.1% | [6] 71.8% | [7] 73% | [8] 83.9% | [9] 95.1% | [10] 84.1% | [11] 112% | [12] 92.5% | [13] 98% | [14] 66.8% | [15] 102% | [16] 95.3% | [17] 80.2% | [18] 94.8% | [20] 70.8%
active: [19] -34.8%

COc1cccc(NC(=O)Cn2cc(CN3CCN(c4ccnc5cc(Cl)ccc45)CC3)nn2)c1
inactive: [1] 89.8% | [2] 98% | [3] 75.5% | [4] 88.7% | [5] 96.3% | [6] 67.4% | [7] 59.3% | [8] 75.8% | [9] 86.8% | [10] 102% | [11] 106% | [12] 76.7% | [13] 92.1% | [14] 62% | [15] 104% | [16] 85% | [17] 78% | [18] 104% | [20] 50%
active: [19] -45.1%

Cc1ccc(Cc2cnc(NC(=O)c3cc(Br)cs3)s2)cc1
inactive: [1] 24.4% | [2] 16.3% | [3] 64.5% | [4] 54% | [5] 46.9% | [6] 46.4% | [7] 46% | [8] 44.7% | [9] 54.6% | [10] 61.7% | [11] 26.9% | [12] 78.3% | [13] 68.7% | [14] 71.7% | [15] 78.1% | [16] 81.9% | [17] 53.9% | [18] 55.1% | [19] 31.8% | [20] 36.1%

O=C1/C(=C/c2ccc(Cl)cc2)COc2ccc(O)cc21
active: [9] -42.6% | [19] -5.84%
inactive: [1] 29.3% | [2] 15.3% | [3] 84.5% | [4] 82.1% | [5] 44.9% | [6] 69.8% | [7] 96.8% | [8] 78.1% | [10] 96.8% | [11] 101% | [12] 95.5% | [13] 69% | [14] 53.1% | [15] 100% | [16] 80% | [17] 70.8% | [18] 100% | [20] 14.8%

CC(C)OC(=O)c1ccc2[nH]c(O)c(C(=Nc3ccc(N(C)C(=O)CN4CCN(C)CC4)cc3)c3ccccc3)c2c1
active: [1] -14.4% | [2] -48.1% | [3] -98.1% | [4] 1.52% | [5] -90.5% | [6] 9.18% | [7] -95.4% | [8] -44.1% | [9] -96.7% | [10] -54.4% | [11] -73.6% | [12] -3.97% | [13] 8.95% | [14] -96.3% | [15] -90.5% | [16] 2.21% | [17] -93.4% | [18] -48.3% | [19] 6.41% | [20] -17.9%

CS(=O)(=O)C1=CN(CCO)C(=O)N2CCCN=C12
inactive: [1] 107% | [2] 107% | [3] 94.5% | [4] 99.2% | [5] 103% | [6] 98.8% | [7] 97.7% | [8] 102% | [9] 101% | [10] 104% | [11] 111% | [12] 100% | [13] 99.7% | [14] 78% | [15] 109% | [16] 103% | [17] 98% | [18] 88% | [19] 114% | [20] 106%

O=C(NCc1ccccc1)Nc1ccccc1CNc1nc(Nc2ccc(OCCN3CCCC3)cc2)ncc1Cl
inactive: [1] 56.6% | [2] 68.4% | [3] 82.4% | [4] 94.3% | [5] 45.5% | [6] 94.5% | [7] 95.2% | [8] 98.6% | [9] 88.8% | [10] 105% | [11] 108% | [12] 99.2% | [13] 101% | [14] 71.7% | [15] 110% | [16] 92.3% | [17] 106% | [18] 77.2% | [19] 20% | [20] 74.1%

N#Cc1c(N)nnn1Cc1cc(=O)oc2c1ccc1ccccc12
inactive: [1] 102% | [2] 101% | [3] 88.7% | [4] 91.7% | [5] 97.5% | [6] 93.4% | [7] 97.6% | [8] 92.5% | [9] 59.3% | [10] 113% | [11] 94.6% | [12] 76.1% | [13] 94.2% | [14] 72.8% | [15] 115% | [16] 97.6% | [17] 98% | [18] 89.7% | [19] 90.9% | [20] 89%

Cc1ccc(-c2nc3nc(-c4ccc(F)cc4)nc(N4CCNCC4)c3o2)cc1
active: [1] -80% | [2] -78.1% | [3] -2.57% | [5] -30.9% | [9] -92% | [13] -48.7% | [15] -35.8% | [16] -95.5% | [17] 1.35% | [19] -71% | [20] -64.6%
inactive: [4] 40.5% | [6] 14.8% | [7] 96.9% | [8] 91.1% | [10] 114% | [11] 102% | [12] 127% | [14] 76.7% | [18] 79.5%

C#COc1cccc(Nc2ncnc3ncc(NC(=O)CCl)cc23)c1
inactive: [3] 49.5% [6.25 µM] | [4] 20% [6.25 µM] | [6] 20.6% [6.25 µM] | [7] 47.1% [6.25 µM] | [8] 27.2% [6.25 µM] | [10] 55.4% [6.25 µM] | [11] 24.5% [6.25 µM] | [12] 57.1% [6.25 µM] | [17] 36.4% [6.25 µM] | [18] 61.8% [6.25 µM] | [19] 23.2% [6.25 µM] | [20] 50.4% [6.25 µM]
active: [1] -30.3% [6.25 µM] | [2] -65.2% [6.25 µM] | [5] -73.3% [6.25 µM] | [9] -94.2% [6.25 µM] | [13] 3.98% [6.25 µM] | [14] -68.1% [6.25 µM] | [15] -24.2% [6.25 µM] | [16] 7.63% [6.25 µM]

CN1CCN(C(=O)OCc2ccc3c(Cl)cc(Cl)c(O)c3n2)CC1
inactive: [1] 22.8% | [2] 103% | [3] 70.7% | [4] 53.3% | [5] 36.6% | [6] 44.1% | [7] 49.6% | [8] 60% | [9] 49.3% | [10] 67.1% | [11] 76% | [12] 79.7% | [13] 56.9% | [14] 34% | [15] 105% | [16] 45% | [17] 55.1% | [18] 106% | [19] 40.5%
active: [20] 8.31%

COc1ccc(C(=O)Nc2ncc(Cc3ccc(F)cc3)s2)cc1
inactive: [1] 11.5% | [3] 23.9% | [4] 31.2% | [5] 28.6% | [6] 27.6% | [8] 30.1% | [9] 20% | [10] 48.7% | [11] 30.7% | [12] 38.4% | [13] 25.1% | [14] 39.8% | [15] 63.7% | [16] 28.3% | [17] 22.3% | [19] 12.3% | [20] 14.8%
active: [2] 9.92% | [7] -4.84% | [18] -12.4%
